Calls of active or inactive are those of the source. Calls follow the shape of the dose curve; as a rule, active = well fitted curve in the direction sought with a large enough effect; inconclusive = small, poorly fitted or top-dose-only effect, or effect the other way, or another doubt; inactive = no such curve, though single readings can be large or run the other way.
Target: Pyruvate kinase PKLR (Homo sapiens) (UniProt P30613)
Test: Secondary Concentration-Response Assay for Activators of Human Liver Pyruvate Kinase: for Probe SAR
Details: purified hPK-L, ATP production, Kinase-Glo luminescence; series mostly up to 58.3 µM
Procedure, shortened: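 Luciferase-coupled luminescence (Kinase-Glo) reports ATP made by 0.1 nM hPK-L from 0.5 mM PEP (at Km) and 0.1 mM ADP (about 10-fold below Km); pH 7.2 imidazole buffer, 1 h room temperature, in concentration-response format.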

Chain of Pyruvate kinase PKLR (Homo sapiens) (P30613 whole entry, looked up): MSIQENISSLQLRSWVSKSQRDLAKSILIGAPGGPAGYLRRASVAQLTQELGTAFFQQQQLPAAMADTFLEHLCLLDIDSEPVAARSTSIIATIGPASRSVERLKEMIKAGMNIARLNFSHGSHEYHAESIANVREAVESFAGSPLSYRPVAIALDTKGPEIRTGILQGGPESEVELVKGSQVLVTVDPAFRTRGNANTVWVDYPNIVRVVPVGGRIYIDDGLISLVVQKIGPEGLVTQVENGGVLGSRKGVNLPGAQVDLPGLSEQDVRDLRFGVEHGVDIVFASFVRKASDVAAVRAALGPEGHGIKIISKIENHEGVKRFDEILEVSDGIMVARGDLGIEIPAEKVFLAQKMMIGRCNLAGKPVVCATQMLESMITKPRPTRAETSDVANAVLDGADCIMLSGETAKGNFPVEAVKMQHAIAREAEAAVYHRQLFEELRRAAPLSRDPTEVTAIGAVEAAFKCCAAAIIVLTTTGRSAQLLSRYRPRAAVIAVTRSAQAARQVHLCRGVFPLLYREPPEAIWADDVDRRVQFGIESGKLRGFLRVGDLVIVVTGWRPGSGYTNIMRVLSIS

outcome, inactive:
Cc1ccc(N[S+](=O)([O-])c2cc3c(cc2CCc2ccccc2)NC(=O)CO3)cc1C, Cc1ccc(NS(=O)(=O)c2cccc(C(=O)O)c2)cc1C, O=C1CCc2cc(S(=O)(=O)Nc3ccc(Cl)cc3)ccc2N1, Cc1ccccc1Nc1c(-c2ccc(Cl)s2)nc2ccccn12, CNc1cccc(S(=O)(=O)N2CCN(S(=O)(=O)c3ccc4c(c3)OCCO4)CC2)c1, Cc1ccc(-c2nc3ccccn3c2Nc2ccccc2C)o1, O=C1CCc2cc(Cl)c(S(=O)(=O)Nc3ccc(Cl)c(Cl)c3)cc2N1, Cc1ccc(N(C)S(=O)(=O)c2ccc3c(c2)CCC(=O)N3)cc1C, O=C1c2ccccc2C(=O)N1c1cnc2ccccc2c1, Cc1ccc(NS(=O)(=O)c2cc3c(cc2F)NC(=O)CC3)cc1Cl, Cc1ccc(Nc2c(-c3ccsc3)nc3c(C)cccn23)cc1, Cc1ccc(NS(=O)(=O)c2cc3c(cc2-c2cn[nH]c2)NC(=O)CO3)cc1C, O=C1c2ccccc2C(=O)N1Cc1ccccn1, O=C1c2ccccc2C(=O)N1c1ncccc1O, O=C1c2ccccc2C(=O)N1c1ccncc1, O=C1c2ccccc2C(=O)N1c1ccc(O)cc1, Cc1c(Cl)cccc1NS(=O)(=O)c1cc2c(cc1F)NC(=O)CC2, O=C1CCc2cc(S(=O)(=O)Nc3ccc(Cl)c(Cl)c3)ccc2N1, Cc1ccc(-c2nc3cccc(C)n3c2Nc2ccc(F)cc2)o1
